Experiment [1] can be described thus: suppressors of polyQ aggregation in yeast, 75Q-TubU reporter (AID 1593). Conditions: Yeast 75Q polyglutamine aggregation reporter.
A short description of experiment [2]: inhibitors of mitochondrial cytochrome c release, biochemical, purified mitochondria (AID 1603).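 Also: mouse liver mitochondria challenged with calcium chloride; signal normalized to the plate average as 100%.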 Conditions: stronger effect = lower value.
A short description of experiment [3]: inhibitors of polyQ protein aggregation (AID 1604). As to conditions: polyglutamine-induced protein aggregation inhibition assay; stronger effect = higher value; tested at 2.5 µM.
Experiment [4] in a line: stimulators of nuclear beta-catenin in C2C12, primary screen, imaging, WNT3A-conditioned medium, mouse C2C12, NPC library (AID 1117326; in the data active = nuclear beta-catenin stimulation mostly above about 4.2%, no sharp cut-off; inactive = mostly below about 10%). As to conditions: stronger effect = higher value.
Experiment [5] can be described thus: stimulators of insulin release from INS-1E, primary screen, cell-based, 5 mM glucose, NPC library (AID 1117329;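 active = compound raises insulin release from rat beta cells at 5 mM glucose, no numeric limit stated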). As to conditions: rat INS-1E insulin secretion, at 10 µM, stronger effect = higher value.
Experiment [6] can be described thus: growth inhibition of GSK3B-pretreated HCT116 cells – cell-based, CellTiter-Glo, 0.2 to 20 µM (AID 1117336;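 active = compounds lowering colon cancer cell viability after pretreatment blocking the GSK3B kinase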). Conditions: HCT116 viability after GSK3B inhibitor, at 20 µM, stronger effect = higher value. Background: ATP-based viability assays read luminescence as a measure of living cells.
Experiment [7] in a line: inhibition of endothelial tube formation, primary screen, imaging, VEGF stimulated, CD31 staining, tube area, NPC library (AID 1117340;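 active = compound that reduces growth-factor-driven endothelial tube area in a mixed cell culture, no cutoff stated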). As to conditions: VEGF-stimulated ADSC/ECFC co-culture, at 10 µM, stronger effect = higher value.
Experiment [8] is described as follows: glucagon-like peptide 1 release enhancers, primary assay, NCI-H716 cell line, NPC library (AID 1117341;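 active = compound raises GLP1 secretion from the human gut endocrine cells, with no numeric limit stated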). As to conditions: NCI-H716 cells, at 10 µM, stronger effect = higher value.
Experiment [9] is described as follows: HCT116 colon cancer cell growth inhibition, primary screen, CellTiter-Glo luminescence, NPC library (AID 1117342;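 active = compounds that lower survival of HCT116 colon cancer cells in the luminescence readout, no numeric limit stated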). Conditions: at 20 µM (top of the series).
Experiment [10] is described as follows: CellTiter-Glo luminescent readout of SW480 viability loss, NPC library primary (AID 1117343;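 active = compounds that lower viability of the colon cancer cells in the luminescence readout, with no numeric limit stated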). As to conditions: CellTiter-Glo luminescence; at 20 µM (top of the series).
Experiment [11] in a line: decreased DLD-1 cellular survival, CellTiter-Glo luminescent readout, NPC compound collection, primary HTS (AID 1117346;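 active = compounds that lower survival of DLD-1 colon cancer cells in the luminescence readout, no cutoff given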). As to conditions: DLD-1 viability, CellTiter-Glo luminescence; at 20 µM (top of the series).
The target of experiment [12] is 6-phosphogluconate dehydrogenase, decarboxylating (Homo sapiens) (UniProt P52209). Nature of the experiment: 6PGD enzyme inhibitors, primary screen, biochemical, human, recombinant enzyme, NADPH absorbance (AID 1159550;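 active = at least 20% inhibition of 6-phosphogluconate dehydrogenase activity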). Conditions: recombinant 6PGD, NADPH absorbance 341 nm; at 10 µM; stronger effect = higher value.
A short description of experiment [13]: differential killing of epithelial or mesenchymal cells, primary screen, imaging, PC-3E GFP, TEM4-18 mCherry, co-culture (AID 1345086;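 active = compounds killing one labelled cell type while sparing the other, by normalised counts and ratio limits, not self-fluorescent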;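 as to all read-outs here: cells exposed to compound for 72 h before imaging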;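 as to red/green cell ratio (normalised): normalised mesenchymal count divided by normalised epithelial count so high means epithelial killing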). As to conditions: imaging cell counts, at 1 µM; for red/green cell ratio (normalised): actives lie on both sides.
The subject of experiment [14] is Aerobactin synthetase IucA (Klebsiella pneumoniae hvKP1). Nature of the experiment: Biochemical IucA enzyme inhibition primary screen of the Spectrum library (AID 1346200; call rule not given here;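 also: 100% = wells without compound and 0% = wells lacking enzyme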). Conditions: malachite green pyrophosphate, A620, at 8 µM, stronger effect = lower value.
The nature of experiment [15]: sensitizers of A549 cells to miR-34 induction, primary screen, imaging, A549 dox-inducible miR-34, nuclei and caspase counts (AID 1347080;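 active = compounds whose cell count with miR-34 switched on is under 0.7 times the count with it off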). Conditions: A549 miR-34 inducible, Hoechst nuclei count, 48 h.
A short description of experiment [16]: survival rescue of mitochondrial mutant cells in low glucose, primary screen, MELAS cybrids, Rieske KO mouse fibroblasts, CellTiter-Glo (AID 1508586;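 active = mean z-score across replicates of 1.96 or higher in either the MELAS or the Rieske mutant cell line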;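 also: z relative to plate mean and SD of compound and empty wells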).
Experiment [17] concerns the target NAD(+) hydrolase SARM1 (Homo sapiens) (UniProt Q6SZW1). Nature of the experiment: SARM1 TIR NADase inhibitors, cell lysate, NAD-Glo luminescence (AID 1508614;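 active = compound whose remaining NAD level is above about 45 nM, limit read from the data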;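 also: higher remaining NAD means stronger inhibition of SARM1 NADase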). Conditions: SAM-TIR HEK293T lysate NADase, at 1 µM, stronger effect = higher value.
For experiment [18], the target named is Mitogen-activated protein kinase 7 (Homo sapiens) (UniProt Q13164). Nature of the experiment: ERK5 transactivation activators in reporter cells, primary screen, cell-based, HTS (AID 1508626;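 active = luciferase signal above three times the same-plate solvent-only control wells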;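 also: luciferase driven by Gal4-ERK5 fusion binding five Gal4 sites before minimal TATA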). Conditions: HeLa Gal4-ERK5 transactivation, 18 h, at 5 µM, stronger effect = higher value.
Experiment [19] can be described thus: viability rescue of complex I mutant cybrids, primary screen, cell-based, galactose medium, ATP luminescence (AID 1645843).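 Also: positive z means more ATP and so rescue of galactose-driven cybrid death.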 As to conditions: complex I mutant cybrid cells, 72 h, stronger effect = higher value.
[20] abbreviates: measured here: epithelial PC-3E GFP cell survival.
The mark [21] stands for this setting: measured here: mesenchymal TEM4-18 mCherry cell survival.
The mark [22] stands for this setting: MELAS cybrid survival, CellTiter-Glo 48 h, stronger effect = higher value.
Where [23] appears, read: Rieske KO mouse fibroblast survival, CellTiter-Glo 72 h.

Several values for one entry are separate records, joined by “and”; a condition that tells them apart may be missing. Equal values may be shown once. Activity calls are given as the source filed them.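 The calls were made as follows, unless noted: active = z-score of at least 1.8 in each of two replicates, scored against plate mean and spread of sample wells; inactive = the rest.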

6-phosphogluconate dehydrogenase, decarboxylating (Homo sapiens), sequence (P52209 whole entry, looked up): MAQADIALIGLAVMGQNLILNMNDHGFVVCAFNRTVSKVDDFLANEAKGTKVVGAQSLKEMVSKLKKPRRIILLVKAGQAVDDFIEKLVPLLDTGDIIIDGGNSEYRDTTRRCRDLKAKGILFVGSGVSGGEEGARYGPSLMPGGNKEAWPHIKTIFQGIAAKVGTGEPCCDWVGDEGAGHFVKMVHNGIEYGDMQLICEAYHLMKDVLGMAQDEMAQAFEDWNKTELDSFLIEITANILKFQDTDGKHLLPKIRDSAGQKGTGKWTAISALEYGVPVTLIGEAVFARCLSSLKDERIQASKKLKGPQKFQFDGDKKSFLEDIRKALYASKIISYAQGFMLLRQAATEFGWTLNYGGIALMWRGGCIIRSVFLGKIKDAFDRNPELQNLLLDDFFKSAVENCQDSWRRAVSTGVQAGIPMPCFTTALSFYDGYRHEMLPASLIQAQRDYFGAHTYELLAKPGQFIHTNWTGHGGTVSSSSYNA
NAD(+) hydrolase SARM1 (Homo sapiens), sequence (Q6SZW1 whole entry, looked up, the tested form may be a part): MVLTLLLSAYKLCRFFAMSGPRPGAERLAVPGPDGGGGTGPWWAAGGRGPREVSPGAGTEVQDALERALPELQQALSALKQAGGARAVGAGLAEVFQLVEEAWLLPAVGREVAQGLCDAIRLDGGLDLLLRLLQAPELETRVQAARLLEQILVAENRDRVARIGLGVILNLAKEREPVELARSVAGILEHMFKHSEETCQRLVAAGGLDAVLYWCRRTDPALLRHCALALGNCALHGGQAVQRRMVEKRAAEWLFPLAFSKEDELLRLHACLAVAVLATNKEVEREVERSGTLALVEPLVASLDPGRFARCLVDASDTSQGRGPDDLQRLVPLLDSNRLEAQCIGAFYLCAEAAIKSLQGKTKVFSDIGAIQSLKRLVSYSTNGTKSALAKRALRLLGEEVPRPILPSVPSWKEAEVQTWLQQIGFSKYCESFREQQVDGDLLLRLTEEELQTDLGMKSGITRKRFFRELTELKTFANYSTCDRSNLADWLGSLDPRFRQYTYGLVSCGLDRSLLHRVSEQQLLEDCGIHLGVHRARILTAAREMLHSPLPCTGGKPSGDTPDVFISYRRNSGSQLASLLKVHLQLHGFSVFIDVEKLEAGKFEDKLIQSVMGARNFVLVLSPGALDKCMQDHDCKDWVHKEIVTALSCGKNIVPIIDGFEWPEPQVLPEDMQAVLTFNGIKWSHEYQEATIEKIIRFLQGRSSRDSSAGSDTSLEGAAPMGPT
Mitogen-activated protein kinase 7 (Homo sapiens), sequence (Q13164 whole entry, looked up, the tested form may be a part): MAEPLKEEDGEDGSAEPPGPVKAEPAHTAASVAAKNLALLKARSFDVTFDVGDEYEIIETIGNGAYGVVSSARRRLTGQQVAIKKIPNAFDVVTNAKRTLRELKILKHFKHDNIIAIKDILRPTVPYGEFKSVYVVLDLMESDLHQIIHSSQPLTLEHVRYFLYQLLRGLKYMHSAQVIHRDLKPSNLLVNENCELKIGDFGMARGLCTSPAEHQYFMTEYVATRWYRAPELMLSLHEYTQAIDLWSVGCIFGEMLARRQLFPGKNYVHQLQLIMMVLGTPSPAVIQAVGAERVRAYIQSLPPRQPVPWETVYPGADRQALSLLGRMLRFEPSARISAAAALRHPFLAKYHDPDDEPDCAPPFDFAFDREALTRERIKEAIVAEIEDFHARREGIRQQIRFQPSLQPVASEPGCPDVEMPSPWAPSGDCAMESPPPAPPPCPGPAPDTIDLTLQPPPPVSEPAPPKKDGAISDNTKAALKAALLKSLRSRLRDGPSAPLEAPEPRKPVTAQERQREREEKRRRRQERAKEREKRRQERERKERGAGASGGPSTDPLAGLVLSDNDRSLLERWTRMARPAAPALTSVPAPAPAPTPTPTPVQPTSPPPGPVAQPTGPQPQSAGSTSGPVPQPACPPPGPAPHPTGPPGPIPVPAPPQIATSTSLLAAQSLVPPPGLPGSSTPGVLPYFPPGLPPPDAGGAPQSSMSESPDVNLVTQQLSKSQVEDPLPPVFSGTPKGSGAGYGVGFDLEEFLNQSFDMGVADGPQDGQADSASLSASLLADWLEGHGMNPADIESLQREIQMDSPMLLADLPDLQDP

One may read the inhibition as the change of the read-out against control, counted positive when it falls. With `CCCC(C)(COC(N)=O)COC(=O)NC(C)C` (centres undefined), the score in experiment [1] came to 1.44. Also, in experiment [2], the cytochrome c release ratio was 0.68. The inhibition of aggregation in [3] amounted to 85.8%. Moreover, the nuclear beta-catenin stimulation in [4] (at 10 µM) is 0.1% (inactive); in [4] (stimulation, at 2 µM) it was -0.6%. Moreover, the insulin secretion stimulation in experiment [5] is 3.4% (inactive). Further, in [6], the viability decrease was -38.7% (inactive). Besides, in experiment [7], the tube area decrease was 14.3% (inactive). Besides, the GLP1 secretion stimulation in [8] is -1.3% (inactive). Moreover, the inhibition of viability in experiment [9] is -14.1% (inactive). The figures for the viability decrease (inhibition) in [10] and in experiment [11] were -5.3% (inactive) and -12.4% (inactive), respectively. Further, the inhibition in experiment [12] is -0.85% (inactive). The red/green cell ratio (normalised) in [13] was 1.05 (inactive). In addition, the normalised cell number came to 1.17 in experiment [13] (setting [20]) and 1.23 in experiment [13] (setting [21]). In addition, in experiment [14], the activity remaining was 115% (inactive). The fold change is 0.952 (inactive) and 0.896 (inactive) and 0.902 (inactive) in experiment [15] (stronger effect = lower value); 1.07 and 1.02 and 3.4 in experiment [15] (measured here: relative caspase fold change +Dox/-Dox). In addition, the cell count in experiment [15] (measured here: total cells with miR-34 induction, stronger effect = lower value) was 10700 and 9140 and 11300; in experiment [15] (measured here: total cells without miR-34 induction) it was 11200 and 10200 and 12600. In addition, the z-score is 0.305 (inactive) in experiment [16] (setting [22]), 0.223 in experiment [16] (setting [23]) and 1.27 (inactive) in experiment [19]. For the same compound, the remaining NAD in experiment [17] was 10 nM (inactive). Also, in experiment [18], the luciferase signal is 40 AU (inactive).
In experiment [1], `O=P1(N(CCCl)CCCl)NCCCO1` (centres undefined) showed a score of 0.77. In [2], the cytochrome c release ratio was determined as 1. Further, the inhibition of aggregation in experiment [3] is 69.7%. The nuclear beta-catenin stimulation in experiment [4] (at 10 µM) is 1% (inactive); in experiment [4] (stimulation, at 2 µM), 0.9%. Besides, the insulin secretion stimulation in experiment [5] is -1% (inactive). Moreover, the viability decrease in experiment [6] is -1.15% (inactive). Moreover, in experiment [7], the tube area decrease was 16.1% (inactive). In experiment [8], the GLP1 secretion stimulation was 1.6% (inactive). Moreover, in [9], the inhibition of viability was -24.2% (inactive). For the same compound, the viability decrease (inhibition) in experiment [10] was 101% (active); in [11], -8.15% (inactive). For the same compound, the inhibition in experiment [12] was -5.23% (inactive). Moreover, the red/green cell ratio (normalised) in [13] was 1.26 (inactive). Moreover, the figures for the normalised cell number in [13] (setting [20]) and in experiment [13] (setting [21]) were 1.18 and 1.48, respectively. Further, the activity remaining in experiment [14] was 120% (inactive). For the same compound, the z-score in [16] (setting [22]) is 0.187 (inactive) and -0.193 (inactive); in [16] (setting [23]) it was -0.0217 and -1.38; in [19] it was 0.055 (inactive) and 0.19 (inactive) and -0.255 (inactive). The remaining NAD in experiment [17] is 10 nM (inactive). Besides, the luciferase signal in experiment [18] was 84 AU (inactive).
Consider `CC(Cc1ccccc1)N(C)Cc1ccco1` (centres undefined), for which the nuclear beta-catenin stimulation was -0.5% (inactive) in experiment [4] (at 10 µM) and 0.7% in experiment [4] (stimulation, at 2 µM). Moreover, the insulin secretion stimulation in experiment [5] was 2.3% (inactive). For the same compound, the viability decrease in experiment [6] was -12.2% (inactive). In addition, the tube area decrease in [7] is 25.5% (inactive). Further, the GLP1 secretion stimulation in experiment [8] is 0.1% (inactive). For the same compound, in experiment [9], the inhibition of viability is 8.5% (inactive). In addition, the viability decrease (inhibition) in experiment [10] is 4.3% (inactive); in experiment [11], -1.8% (inactive).
In the case of `O=C(O)CCCc1ccc(N(CCCl)CCCl)cc1`, the score in experiment [1] was -0.24. Moreover, the cytochrome c release ratio in [2] amounted to 1.24. Also, the inhibition of aggregation in [3] was 81.4%. Further, the nuclear beta-catenin stimulation in experiment [4] (at 10 µM) was 3.6% (inactive); in [4] (stimulation, at 2 µM) it was -1.1%. The insulin secretion stimulation in experiment [5] was -0.1% (inactive). Moreover, the viability decrease in [6] is 49.8% (inactive). Also, the tube area decrease in experiment [7] is 87% (active). The GLP1 secretion stimulation in [8] is -0.8% (inactive). The inhibition of viability in experiment [9] is 8.83% (inactive). Besides, the viability decrease (inhibition) in experiment [10] was 3.9% (inactive); in experiment [11], 2.6% (inactive). In [12], the inhibition was -1.4% (inactive). Besides, in experiment [13], the red/green cell ratio (normalised) was 0.75 (inactive). In addition, the normalised cell number worked out at 1.2 in experiment [13] (setting [20]) and 0.9 in [13] (setting [21]). Also, in [14], the activity remaining is 115% (inactive). Further, the z-score in experiment [16] (setting [22]) is -0.116 (inactive) and 0.451 (inactive); in [16] (setting [23]), -0.284 and -0.412; in experiment [19] it was -0.065 (inactive) and 0.565 (inactive). For the same compound, the remaining NAD in experiment [17] is 10 nM (inactive). For the same compound, the luciferase signal in experiment [18] is 144 AU (inactive).

Source of the values: PubChem BioAssay.
